Results from the OligoGym collection.

Each sequence was assayed against HLA-DRA (assay: pooled miR-30 sensor sort-seq; sequence = guide strand). Settings: shRNA.
Also: reference of the scale not given here.

Sequence	sensor-assay potency score (higher = more potent)
TACCTCTGGAGGTACATTGGTG	-0.943
TAAACAATAAGTACACAAGAGA	-0.861
TCTTCAGTGATCTTCTCTCTAA	-0.905
AGACTGTCTCTGACACTCCTGT	-1.07
TTGTCTATGAAACAGATGAGGA	-0.94

The sequences below were run against HMGB2 in the same assay as above. Settings: shRNA.

Sequence	sensor-assay potency score (higher = more potent)
TTCTGGTTCGTTCTTCTTCTTT	-0.774
TATCTTTGGCTGACTGCTCAGA	-0.772
TTCTTCTTCTTTGAGCCTGTTG	-0.484
TTTCTTCTTGTGCTCTTCCCGG	-1.12
TTTAGGAGCATTGGGGTCCTTT	-0.857
TTTAGGAACATTCAACATCAGA	-0.879
TTTAGCTTAGCTGCTTTCTGTT	-0.377
TTCAAACTTCGACTTCTCCTTT	0.655
TTAGCTTAGCTGCTTTCTGTTC	-0.873
TTCTTCTTGTGCTCTTCCCGGC	-0.526
TTTGCAGACATGGTCTTCCATC	-0.617

Each sequence was assayed against HMGN1 in the same assay as above. Settings: shRNA.

Sequence	sensor-assay potency score (higher = more potent)
TTCGCTTCCACTTTTGCAGGAG	0.413
AAGATTTATCCTTCGCTGCTGC	-0.0749
TTGATAAAAATATTCCTCTGGA	0.157
TAAGTCTTCTTTAGTTTCTTGG	0.158
TACCAAAAAATAAACAACCAGC	-1.01
TTAGCTGACAACCGCGCCGATC	-1.18
TTGGTTAGCCACTTCGGCCTGT	0.684
TTTAGCTGACAACCGCGCCGAT	-0.654
TTCTTGGTTAGCCACTTCGGCC	-1.77
TTATCCTTCGCTGCTGCCTTTT	-1.55
TTTAGTTTCTTGGTTAGCCACT	-0.724
TAGGATATAAAAACTAACCCCC	-0.107

What follows are sequences tested against HMOX1 in the same assay as above. Settings: shRNA.

Sequence	sensor-assay potency score (higher = more potent)
TTGAGCAGGAACGCAGTCTTGG	-0.286
TCTTCTATCACCCTCTGCCTGA	-0.665
TCTTCTGGGAAGTAGACAGGGG	-0.217
TAGGGGATGACCTCCTGCCAGC	-1.69
TCATGAACTCAGCATTCTCTGC	-0.85
TAGAGCTGCTTGAACTTGGTGG	0.136
TTGAACTTGGTGGCACTGGCAA	-0.865
AAACACAAGACACAACATCTTT	-0.747
TTGCACTTTGTTGCTGGCCCGC	-1.2
TATAAAAACAACAGAACACAAC	-1.08
TTGCGGTGCAGCTCTTCTGGGA	-0.856
TACAGCAACTGTCGCCACCAGA	-0.902
